# Measurements taken from the supplement of paper PMC7156485.
# ± gives the standard deviation of the averaged measurements.
# How the values were obtained:
# Settings in all cases: concentration: 10 µM; 24 h
# HCC1569 [1] = experiment: cell number relative to DMSO (% of DMSO); higher = more cells (less growth inhibition / toxicity)
# Method in brief: (§1)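 In 384-well plates holding 800 HCC1569 or TDF cells per well in RPMI with 10% FBS, compounds were tested at 10 µM for 24 h at 37 °C in triplicate. Fixation used 3.7% formaldehyde. Staining used a rabbit anti-H1.0 antibody with an AlexaFluor 647 secondary, plus DAPI. Each value, H1.0 nuclear intensity or cell number, is a median of replicates shown as percent of the plate control, and HCC1569 values were smoothed for positional effects.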
# TDF [2] = experiment: as above
# Method in brief: as §1
# TDF [3] = experiment: H1.0 immunofluorescence intensity relative to DMSO (% of DMSO); higher = stronger H1.0 induction, active = 120 or more
# Method in brief: as §1
# HCC1569 [4] = experiment: H1.0 immunofluorescence intensity relative to DMSO (% of DMSO); higher = stronger H1.0 induction, active = 140 or more
# Method in brief: as §1
# 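For H1.0 immunofluorescence intensity relative to DMSO in this document: TDF is a line of transformed human dermal fibroblasts of mesenchymal origin.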
# 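For cell number relative to DMSO in this document: TDF denotes transformed human dermal fibroblasts of mesenchymal origin.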
Structure (SMILES),cell number (HCC1569 [1]),cell number (TDF [2]),H1.0 immunofluorescence intensity (TDF [3]),H1.0 immunofluorescence intensity (HCC1569 [4])
CCCOc1ccc(C=C2SC(=O)NC2=O)cc1 [PIM1/2 Kinase Inhibitor VI],106,110,103 (inactive),98.1 (inactive)
CN1CCC(=C2c3ccccc3CC(=O)c3sccc32)CC1.O=C(O)C=CC(=O)O [Ketotifen fumarate],101,99.6,91.6 (inactive),98.7 (inactive)
O=C(O)CCC(=O)N1CCC[C@H]1C(=O)O [N-Succinyl-L-proline],99.6,100,102 (inactive),104 (inactive)
COc1cc2ncnc(Nc3cccc(Cl)c3)c2cc1OC,83.8,88,99.4 (inactive),111 (inactive)
O=C(Nc1ccc(S(=O)(=O)Nc2nccs2)cc1)C(c1ccccc1)c1ccccc1,93.6,105,86 (inactive),108 (inactive)
CNc1cc(NS(=O)(=O)c2ccc(N)cc2)nc(NC)n1.Cl.Cl [Ro 04-6790 dihydrochoride],107,108,98.7 (inactive),84.4 (inactive)
O=C(CCc1ccc(O)cc1)c1c(O)cc(O)cc1O [Phloretin],97.73 ± 0.41,98.5 ± 17,96.1 (inactive),107 (inactive)
CC1(C)SC2C(NC(=O)C(N)c3ccccc3)C(=O)N2C1C(=O)O (centres undefined) [Ampicillin],103,109,90 (inactive),108 (inactive)
CCCCCCCCCCCC=CCCCCC(=O)O [6(E)-Octadecenoic acid],100,101,102 (inactive),89.5 (inactive)
CC(=O)OCC(=O)NCCCOc1cccc(CN2CCCCC2)c1.Cl [Roxatidine acetate.HCl],107,95.7,103 (inactive),99 (inactive)
FC(F)(F)c1ccc(CNc2ccc(Cc3c[nH]c4ncccc34)cn2)cc1,75.5,74.9,108 (inactive),139 (inactive)
Cc1cccc(C#Cc2ccccc2)n1.Cl [6-Methyl-2-(phenylethynyl)pyridine hydrochloride],99.9,105,91.5 (inactive),96.7 (inactive)
C=CC1CN2CCC1CC2C(O)c1ccnc2ccc(OC)cc12.Cl.O (centres undefined),99.6,90.1,96.8 (inactive),95 (inactive)
CCNC(=O)C1OC(n2cnc3c(NCc4ccccc4)ncnc32)C(O)C1O (centres undefined) [N6-Benzyl-5'-N-ethylcarboxamidoadenosine],77,57.3,103 (inactive),114 (inactive)
Cn1c(-c2ccc3c(c2)OCO3)cc(=O)c2ccccc21 [Graveoline],103,99.8,101 (inactive),96.9 (inactive)
O=C(O)CCCc1c[nH]c2ccccc12 [Indole-3-butyric acid],104,99,98.4 (inactive),86.6 (inactive)
Fc1ccc(C2CCNCC2COc2ccc3c(c2)OCO3)cc1 (centres undefined) [Paroxetine],97.7,99.3,99.1 (inactive),114 (inactive)
O=C(NCCN1CCC(n2c(=O)[nH]c3cc(Cl)ccc32)CC1)c1ccc(F)cc1,91.9,98,96.6 (inactive),99.5 (inactive)
CCCCCCCC/C=C\CCCCCCCC(=O)NCc1ccc(O)c(OC)c1 [(9Z)-N-(4-hydroxy-3-methoxybenzyl)-9-octadecenamide],40.4,91.5,95.2 (inactive),171 (active)
"CN(Cc1cnc2nc(N)nc(N)c2n1)c1ccc(C(=O)NC(CCC(=O)O)C(=O)O)cc1 (single isomer, unassigned; (-)) [(-)Amethopterin]",96.4,96.2,106 (inactive),110 (inactive)
CC(C)CNCc1ccc(-c2ccccc2S(=O)(=O)N2CCCC2)cc1.Cl,96,99.2,88.9 (inactive),100 (inactive)
